SMN2 splice enh: qHTS Assay for Enhancers of SMN2 Splice Variant Expression | HEK293 SMN2-luciferase splicing reporter, luminescence, 30-36 h | Potency, µM (series often up to 46.1 µM), for inactives: top-dose activity change, positive = activation, most hits filed as activators | AID 1458, 2008 | 2.8% of 210,000 active; note: % of control where 0% means no effect; nearly all actives have a fitted effect of over 55% in size
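qHTS luciferase splicing reporter: luminescence rises when SMN2 exon 7 is included in transfected HEK293 cells. Compound exposure lasted 30-36 h at 37C, with 4.5 mM final sodium butyrate as control, followed by a ONE-Glo read.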
ELG1 genotoxic: qHTS screen for small molecules that induce genotoxicity in human embryonic kidney (HEK293T) cells expressing luciferase-tagged ELG1. AID 504466, 2011. HEK293T ELG1-luciferase reporter, luminescence, 16 h. 1.3% of 330,000 active. Potency, µM (titrated, usually from 46 µM), for the others: at the highest dose activity change, positive = activation, most hits filed as activators; note: % of control where 0% means no effect; nearly all actives have a fitted effect of over 60% in size
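Screening used a luciferase reporter fused to human ELG1 in HEK293T cells. Luminescence was read on a CCD plate imager after 16 hr exposure and 30 min ONE-Glo incubation.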
FLuc modulator: qHTS profiling assay for firefly luciferase inhibitor/activator using purifed enzyme and Km concentrations of substrates (counterscreen for miR-21 project) | 6.9% of 360,000 active | purified FLuc, Km substrates, luminescence inhibition | AID 588342, 2011 | Potency, µM (titrated, usually from 57.5 µM), for inactives: at the top dose activity change, negative = inhibition, usual class: inhibitors | Luciferin 4-monooxygenase (Photinus pyralis), P08659;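 note: plate controls were vehicle for no effect and reference inhibitor for full effect; nearly all actives have a fitted effect of over 55% in size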
Target sequence (P08659 whole entry, looked up): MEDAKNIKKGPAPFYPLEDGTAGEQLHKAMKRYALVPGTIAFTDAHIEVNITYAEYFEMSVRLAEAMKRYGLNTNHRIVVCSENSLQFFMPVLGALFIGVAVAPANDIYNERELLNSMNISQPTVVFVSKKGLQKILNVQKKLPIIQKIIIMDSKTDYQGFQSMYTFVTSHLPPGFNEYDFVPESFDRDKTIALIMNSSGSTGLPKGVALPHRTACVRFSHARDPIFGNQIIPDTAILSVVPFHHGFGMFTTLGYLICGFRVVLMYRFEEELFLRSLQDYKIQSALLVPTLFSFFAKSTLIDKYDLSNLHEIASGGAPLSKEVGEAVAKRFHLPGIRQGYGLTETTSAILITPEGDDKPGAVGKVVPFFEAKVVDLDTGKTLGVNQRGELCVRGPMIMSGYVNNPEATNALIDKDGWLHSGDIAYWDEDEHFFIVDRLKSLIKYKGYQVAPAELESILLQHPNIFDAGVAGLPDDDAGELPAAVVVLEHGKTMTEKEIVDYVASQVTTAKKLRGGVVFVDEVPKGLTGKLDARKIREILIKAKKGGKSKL
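Biochemical qHTS of compounds, final roughly 60 µM downward over six points, against 10 nM purified firefly luciferase using Km concentrations of substrates (10 uM D-luciferin, 10 uM ATP) in Tris acetate pH 7.5 buffer; luminescence output.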
NPC1 prom act: qHTS Assay for NPC1 Promoter Activators | Huh7 NPC1 promoter luciferase reporter, 24 h | Potency, µM (series often up to 9.22 µM), for inactives: top-dose activation, usual class: activators | 2.4% of 320,000 active; note: % of control where 0% means no effect; nearly all actives have a fitted effect of over 60% in size
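Luminescence from an NPC1 promoter-driven luciferase reporter in stably transfected Huh7 cells was measured after 24 h compound treatment at 37 °C, followed by 10 min ambient incubation with luciferase detection reagent.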
Rab9 promoter act: qHTS Assay for Rab9 Promoter Activators | Huh7 Rab9 promoter-luciferase reporter, luminescence, 24 h | Potency, µM (doses to about 9.22 µM), without a hit: top-dose activation, negative = inhibition, actives largely listed as activators | 2.8% of 320,000 active | AID 485297, 2010; note: % of control where 0% means no effect; nearly all actives have a fitted effect of over 60% in size
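Huh7 cells stably carrying Rab9 promoter–luciferase reporter, plated 1500 cells/well, compound added after 2 h and incubated 24 h at 37 °C; luciferase luminescence then read after 10 min with detection reagent.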
Starred values were filed as active, the others as inactive; [ ] = dose if it differs, or a comment. Most compounds without a hit are left out; they make up all but 7.4% or so of the library. Calls come from the whole dose curve; as a rule, active = well fitted curve in the direction sought with a large enough effect; inconclusive = small, poorly fitted or top-dose-only effect, or another doubt; inactive = no such curve, though single readings can be large; an effect the other way counts as inactive or inconclusive. Potency is the fitted concentration of half-maximal effect.

What do the screens show for `C/C(=N\Nc1nccnc1Cl)c1ccc(F)cc1`?
ELG1 genotoxic: inconclusive; FLuc modulator: 23.9µM*; NPC1 prom act: inconclusive; Rab9 promoter act: inconclusive

Results for CC(C)c1ccc(Nc2c([N+](=O)[O-])c(=O)n(C)c3ccccc23)cc1 ?
ELG1 genotoxic: -7.2%; FLuc modulator: inconclusive; NPC1 prom act: -0.8%; Rab9 promoter act: -4.2%

How did COc1cccc(/C=N/NC(=S)Nc2cccnc2)c1 do in these assays?
SMN2 splice enh: -4.6%; ELG1 genotoxic: 8.8%; FLuc modulator: 15.1µM*; NPC1 prom act: 8.4%; Rab9 promoter act: 7.7%

How did O=C(Nc1nc2n(n1)C(c1ccccc1)C=C(c1ccccc1)N2)c1ccccc1 (configuration not stated) do in these assays?
SMN2 splice enh: 8.5%; FLuc modulator: inconclusive

What do the screens show for `CCOc1cc(/C=N/NC(=O)c2cccnc2)ccc1O`?
ELG1 genotoxic: -0.7%; FLuc modulator: -1.5%; NPC1 prom act: -4.7%; Rab9 promoter act: -5.6%

How did COc1ccc(NC(=O)CSc2nc3nc(C)c(Cc4ccccc4)c(C)n3n2)cc1OC do in these assays?
FLuc modulator: 3.9%

How did COc1cccc2cc(C(=O)Nc3ccc(C)cc3)c(=O)oc12 do in these assays?
SMN2 splice enh: 14.3%; FLuc modulator: 0.379µM*

How did CC1CCC(=NNC(=O)Cc2ccccc2)CC1 (configuration not stated) do in these assays?
SMN2 splice enh: 8.0%; ELG1 genotoxic: 1.0%; FLuc modulator: 2.1%; NPC1 prom act: 1.6%; Rab9 promoter act: 4.6%

How did Cc1nnc(SCC(=O)Nc2ccc(N3CCOCC3)cc2)n1Cc1ccccc1 do in these assays?
ELG1 genotoxic: 1.9%; NPC1 prom act: 0.5%; Rab9 promoter act: -0.5%

Results for COc1ccc(O)c(/C=N/NC(=S)Nc2cccnc2)c1 ?
SMN2 splice enh: -43.3%; ELG1 genotoxic: 17.6%; FLuc modulator: 9.53µM*; NPC1 prom act: 11.8%; Rab9 promoter act: -7.1%

What do the screens show for `CC(C)Sc1nc(N)c2c3c(sc2n1)CN(C)CC3`?
SMN2 splice enh: 11.2µM*; ELG1 genotoxic: inconclusive; FLuc modulator: 23.9µM*; NPC1 prom act: inconclusive; Rab9 promoter act: inconclusive

Results for COc1cccc2cc(CC(=O)c3ccc(C)cc3C)c(=O)oc12 ?
ELG1 genotoxic: 11.0%; FLuc modulator: 10.7µM*; NPC1 prom act: inconclusive; Rab9 promoter act: inconclusive

Results for COc1ccc2c(c1)O[C@@H](c1cccc(C(F)(F)F)c1)[C@H](OC(=O)N[C@H](C)C1CCCCC1)C2=O ?
SMN2 splice enh: 7.9%

How did Cc1c(C(=O)O/N=C(\N)c2ccccn2)cccc1[N+](=O)[O-] do in these assays?
ELG1 genotoxic: 2.06µM*; FLuc modulator: 0.301µM*; NPC1 prom act: 3.16µM*; Rab9 promoter act: 0.794µM*

Results for CCn1cc(Cl)c(C(=O)Nc2ccc3c(c2)OCCO3)n1 ?
SMN2 splice enh: 11.2µM*; ELG1 genotoxic: inconclusive; FLuc modulator: 6.01µM*; NPC1 prom act: 3.16µM*; Rab9 promoter act: 1.58µM*

How did Cc1c(CC(=O)NCCCCCC(=O)O)c(=O)oc2c(C)c3oc4c(c3cc12)CCCC4 do in these assays?
ELG1 genotoxic: 1.1%; FLuc modulator: inconclusive; NPC1 prom act: 0.4%; Rab9 promoter act: 5.4%

Results for O=C(Nc1ccc(F)cc1)NC1CCCCC1 ?
SMN2 splice enh: 2.6%; ELG1 genotoxic: inconclusive; FLuc modulator: inconclusive; NPC1 prom act: inconclusive; Rab9 promoter act: inconclusive

How did c1ccc(CCNc2nc3ccccc3s2)cc1 do in these assays?
SMN2 splice enh: -11.6%; ELG1 genotoxic: inconclusive; FLuc modulator: 19µM*; NPC1 prom act: inconclusive; Rab9 promoter act: inconclusive

What do the screens show for `COc1cc([N+](=O)[O-])ccc1NC(=S)N1CCOCC1`?
ELG1 genotoxic: -0.2%; FLuc modulator: 2.9%; NPC1 prom act: -2.0%; Rab9 promoter act: -0.8%

How did COc1cccc(-c2nnc(NC(=O)c3ccccc3Br)o2)c1 do in these assays?
ELG1 genotoxic: -9.3%; FLuc modulator: -13.0%; NPC1 prom act: 0.2%; Rab9 promoter act: 0.5%

What do the screens show for `Cc1ccnc(NC(=O)CNC(=O)c2ccc(C)s2)c1`?
ELG1 genotoxic: inconclusive; FLuc modulator: inconclusive; NPC1 prom act: 14.7%; Rab9 promoter act: -12.1%

Results for CS(=O)(=O)Nc1cccc(-c2nccc(-n3ccnc3)n2)c1 ?
SMN2 splice enh: 13.1%

What do the screens show for `COc1ccc(C(=O)COC(=O)c2cccnc2Cl)c(OC)c1`?
SMN2 splice enh: -0.5%; ELG1 genotoxic: 20.6µM*; FLuc modulator: 10.7µM*; NPC1 prom act: 21.4%; Rab9 promoter act: 2.24µM*

How did Cc1nnc(SCC(=O)NCc2ccc(N(C)C)cc2)c2nn(-c3ccccc3)c(C)c12 do in these assays?
FLuc modulator: -17.4%

What do the screens show for `O=C(Oc1ccc(-c2cnc3ccccc3n2)cc1)c1ccc(Cl)c([N+](=O)[O-])c1`?
SMN2 splice enh: inconclusive; ELG1 genotoxic: 8.2µM*; FLuc modulator: inconclusive; NPC1 prom act: 11.7%; Rab9 promoter act: 3.0%

Results for CCOC(=O)NC(=O)CSc1nc(C)cc(C)c1C#N ?
SMN2 splice enh: 111.9%; ELG1 genotoxic: 5.8µM*; FLuc modulator: inconclusive; NPC1 prom act: 2.51µM*; Rab9 promoter act: 1.58µM*

Results for C=CCN1c2ccccc2[C@]23C[C@@H](C(=O)OC)N(S(=O)(=O)c4ccc(C#N)cc4)C2=NC(C(=O)OC)=C(C(=O)OC)[C@H]13 ?
SMN2 splice enh: -1.0%[9.22 µM]

What do the screens show for `COc1cccc(C(=O)/C=C2\NCCc3cc(OC)c(OC)cc32)c1`?
ELG1 genotoxic: -3.3%; FLuc modulator: inconclusive; NPC1 prom act: -1.1%; Rab9 promoter act: 3.8%

Results for Cc1ccc(C(=O)N/C(=C\c2ccco2)C(=O)NCCc2c[nH]c3ccccc23)cc1 ?
SMN2 splice enh: 17.4%; ELG1 genotoxic: 3.4%; FLuc modulator: 15.1µM*; NPC1 prom act: 0.6%; Rab9 promoter act: 0.0%

What do the screens show for `Cc1ccnc(N2C(=O)c3ccccc3C2Nc2cccc(C)c2C)c1` (configuration not stated)?
SMN2 splice enh: 8.8%; ELG1 genotoxic: 0.7%; FLuc modulator: 3.4%; NPC1 prom act: -3.5%; Rab9 promoter act: -3.6%

Results for O=C1c2ccccc2NC(c2ccccc2Cl)N1N=C1CCCCCC1 (configuration not stated) ?
SMN2 splice enh: -6.6%[1.84 µM]; ELG1 genotoxic: inconclusive; FLuc modulator: 12µM*; NPC1 prom act: -1.7%; Rab9 promoter act: -1.2%

What do the screens show for `COc1cc(C(=O)Nc2ccc(S(=O)(=O)N(C)c3ccccc3)cc2)cc(OC)c1OC`?
SMN2 splice enh: inconclusive; ELG1 genotoxic: 10.8%; FLuc modulator: -0.8%; NPC1 prom act: -6.5%; Rab9 promoter act: 10.0%
